Screening results from PubChem.
PREPL inh – PREPL enzyme inhibitors, primary screen, biochemical, fluorescence polarization; 0.68% of 320,000 active; recombinant PREPL, fluorescence polarization activity-based probe; AID 2751, 2010; inhibition, % at 5.96 µM; Prolyl endopeptidase-like (Homo sapiens), Q4J6C6; in the data active means inhibition above about 43%;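 further: 0% = enzyme with DMSO and 100% = wells lacking enzyme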
Target sequence (Q4J6C6 whole entry, looked up): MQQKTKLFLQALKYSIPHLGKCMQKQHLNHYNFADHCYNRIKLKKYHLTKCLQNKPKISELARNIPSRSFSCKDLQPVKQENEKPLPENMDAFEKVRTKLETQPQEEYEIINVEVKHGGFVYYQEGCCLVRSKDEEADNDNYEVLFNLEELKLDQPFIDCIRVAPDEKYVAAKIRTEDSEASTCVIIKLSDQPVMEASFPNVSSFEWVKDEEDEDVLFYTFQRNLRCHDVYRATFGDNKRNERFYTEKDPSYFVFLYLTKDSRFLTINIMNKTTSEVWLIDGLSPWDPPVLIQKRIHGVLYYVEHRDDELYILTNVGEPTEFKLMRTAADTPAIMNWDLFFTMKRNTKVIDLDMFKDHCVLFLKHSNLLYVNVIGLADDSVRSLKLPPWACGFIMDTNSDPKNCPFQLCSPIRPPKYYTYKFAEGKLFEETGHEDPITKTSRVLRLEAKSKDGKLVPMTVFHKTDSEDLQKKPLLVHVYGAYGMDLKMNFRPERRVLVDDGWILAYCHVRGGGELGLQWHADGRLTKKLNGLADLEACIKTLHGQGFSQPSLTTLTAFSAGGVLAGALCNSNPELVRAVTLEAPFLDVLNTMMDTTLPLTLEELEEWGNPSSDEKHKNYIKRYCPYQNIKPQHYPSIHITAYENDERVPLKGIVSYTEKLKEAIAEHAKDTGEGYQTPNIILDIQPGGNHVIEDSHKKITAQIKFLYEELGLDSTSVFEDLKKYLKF
ATG4B inh – ATG4B protease inhibitors, primary screen, biochemical, fluorescence, uHTS | Cysteine protease ATG4B (Homo sapiens), Q9Y4P1 | ATG4B cleavage of LC3-PLA2, NBD-HPC fluorescence, 1 h | inhibition, % at 8.33 µM | 0.51% of 340,000 active | AID 504462, 2011; in the data active means inhibition above about 40%
MEKK2 mut-MEK5 – MEK5 binding signal on mutant MEKK2 PB1, primary screen, biochemical, multiplex bead flow cytometry, Alexa488-MEK5 | percent response, % at 10 µM | Alexa488-MEK5 binding to MEKK2 mutant | AID 1530, 2009 | 0.35% of 290,000 active; in the data active means percent response above about 24%, passing the limit was not always enough
MEKK2wt PB1 HTS – modulators of MEK5 binding to wildtype MEKK2, primary screen, biochemical, multiplex bead flow cytometry, Alexa488-MEK5. 1.1% of 290,000 active. Alexa488-MEK5 binding to MEKK2 WT; actives lie on both sides. AID 1531, 2009. binding response (% of control), % at 10 µM; in the data active means binding response below about 67% or above about 130%
UBC13 inh – UBC13 polyubiquitin chain formation inhibitors, primary screen, biochemical, TR-FRET, uHTS; Ubiquitin-conjugating enzyme E2 N (Homo sapiens), P61088; 0.47% of 330,000 active; inhibition, % at 20 µM; AID 485273, 2010; in the data active means inhibition above about 45%, passing the limit was not always enough
MEKK3 PB1 HTS – modulators of MEKK3-MEK5 PB1 binding, primary screen, biochemical, wildtype MEKK3, multiplex bead flow cytometry, Alexa488-MEK5; Mitogen-activated protein kinase kinase kinase 3 (Homo sapiens), Q99759; bead-based flow cytometry, Alexa488-MEK5 binding to MEKK3; actives lie on both sides; 0 = blocked by unlabeled MEK5, 100 = vehicle; binding response (% of control), % at 10 µM; 1.4% of 290,000 active; AID 1529, 2009;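 active means binding response more than 3 SD above or below the average of its plate-row segment, actives on both sides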;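 further: Alexa488 bead fluorescence after subtracting the streptavidin-only scavenger bead signal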
* hit, by the source's call; i = inactive; · = not tested or not shown; ! = a repeat was not active; [ ] = another dose, or the depositor's remark. Compounds with a hit are over-represented: about 3.1% of the library has one in this group of screens.

SMILES	PREPL inh	ATG4B inh	MEKK2 mut-MEK5	MEKK2wt PB1 HTS	UBC13 inh	MEKK3 PB1 HTS
COC(=O)[C@]1(C)C[C@H]1[C@H](NP(=O)(c1ccccc1)c1ccccc1)c1ccccc1	-3	-13	1	95	-6	104
O=C(NC1CCCCC1)[C@@H]1CC=C[C@@H]2CCN(Cc3ccccc3)C(=O)[C@@H]21	-8	0	2	99	4	101
O=C(Nc1nccs1)c1c(O)c2c(n(Cc3ccco3)c1=O)CCCC2	13	-4	5	-4.0*	-14	108
CCN1CCN(c2cc(N3CCCC3)c(F)cc2[N+](=O)[O-])CC1	12	16	2	114	-99	159*
N#CCCCCC#N	10	6	·	·	8	·
CCCCN1C(=O)/C(=C/C=C/c2ccco2)C(=O)NC1=S	·	44*	-22	64	·	92
COC(=O)[C@]12OC[C@]34C([C@@H](O)[C@@H]1O)[C@]1(C)CC(=O)C(O)=C(C)[C@@H]1C[C@H]3OC(=O)[C@H](O)[C@@H]24 (stereo partly specified)	8	0	3	106	0	105
Cc1cc2c(C(C)C)c(O)c(O)c(C=O)c2c(O)c1-c1c(C)cc2c(C(C)C)c(O)c(O)c(C=O)c2c1O	·	·	-5	58*[inhibitor]	·	42*![inhibitor]
CN1CC[C@]2(c3cccc(O)c3)Cc3nc4ccccc4cc3C[C@H]2C1	·	·	3	114	·	62*![inhibitor]
Cc1cc(N)n(C2CCN(C)CC2)n1	4	-3	7	110	-18	104
CCC1(CC)COP(=O)(OCC(Cl)CCl)OC1 (stereo unspecified)	·	-9	·	·	·	·
O=C(Nc1ccc(Cl)cc1)OC1CN2CCC1CC2 (stereo unspecified)	1	5	-8	93	3	86
CCOc1ccccc1N=C1SCCCN1C	12	5	4	99	11	98
CC1CC2C(C(O)CC3(C)C(O)CCC23)C2(C)CCC(=O)C=C12 (stereo unspecified)	·	-3	·	·	·	·
CC(C)c1ccc(N2C(=O)NC(=O)/C(=C/C=C/c3ccco3)C2=O)cc1	-9	9	36	60*[inhibitor]	·	100
CN[C@H]1C[C@H]2O[C@@](C)([C@H]1OC)n1c3ccccc3c3c4c(c5c6ccccc6n2c5c31)C(=O)NC4	76*	·	·	·	26	·
Cc1ccc(OP2(=O)Nc3cc(C)c(C)cc3S2)cc1 (stereo unspecified)	·	-1	·	·	·	·
CCC(=NCc1ccc2c(c1)OCO2)c1c(O)n(C2CCCCC2)c(=O)[nH]c1=O	45*	-1	-6	88	6	97
CN1CC[C@@]23CCCC[C@@H]2[C@@H]1Cc1ccc(O)cc13	24	-6	0	104	5	115
O=C1CN=C(c2ccccc2)c2cc(Br)ccc2N1Cc1cc(=O)n2ccccc2n1	50*	-8	0	96	-4	95
O=c1[nH]c(O)c(C=Nc2ccc(Cl)c(C(F)(F)F)c2)c(=O)[nH]1	-9	4	5	104	-10	103
CC1(C)OC(c2ccccc2)=C/C(=C/C=C2C(=O)NC(=S)NC2=O)O1	-62	11	-13	-5.0*[inhibitor]	i	73*[inhibitor]
CCOc1ccc(N2C(=O)/C(=C/c3ccco3)C(=O)NC2=S)cc1	-7	81*	0	100	-20	104
Cc1ccccc1N1C(=O)/C(=C/c2ccco2)C(=O)NC1=S	46*	·	-17	80	·	82*[inhibitor]
COC(=O)C1=CO[C@@H](C)[C@@H]2CN3CC[C@]4(C(=O)Nc5ccccc54)[C@@H]3C[C@H]12	13	1	19	98	8	138*
CN1CCN(c2nc3ccccn3c(=O)c2C=C2C(=O)N(C)C(=O)N(C)C2=O)CC1	1	-13	1	111	13	135*
